# Screening data (PubChem)
# S2 tox: viability counter-screen for ATXN expression inhibitors; S2 cells (HEK-293 line with an ATXN2-luciferase reporter) viability, CellTiter-Fluor protease fluorescence, 24 h; Potency, µM (titrated, usually from 56.7 µM), most hits filed as cytotoxic; 0.49% of 400,000 active; further: nearly all actives have a fitted effect of over 40% in size
# HepG2 tox: kills HepG2 cells in TGF-b inhibitor counter-screen | 0.76% of 410,000 active | Potency, µM (series often up to 46.1 µM), inactives show at the top dose activity change, negative = cytotoxicity, hits mostly cytotoxic | HepG2 CAGA-GFP viability, ATP luminescence, 18 h
#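 HepG2 CAGA-GFP cells (1000/well, DMEM with 1% FBS) received compound, then TGF-beta at 500 pg/mL final, and were incubated 18 hours at 37 degrees C. Viability was read by CellTiter-Glo luminescence. Media-only wells were set as complete cell-killing and DMSO as no toxicity.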
# ATXN2 expr inh: reduces ATXN2 reporter expression in HEK-293 cells | HEK-293 ATXN2-luciferase reporter, luminescence, 24 h | 0.72% of 360,000 active | Potency, µM (highest dose often 57 µM), for inactives: top-dose activity change, negative = inhibition, actives largely listed as inhibitors; further: on the % scale 0 is the no-effect control and ±100 the full control effect; nearly all actives have a fitted effect of over 55% in size
#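 qHTS (up to 57 uM final) was run with 24 h compound exposure of reporter cells at 37 °C. Each well was multiplexed: SteadyGlo luminescence measured ATXN2-luciferase expression after a fluorogenic Gly-Phe-AFC viability readout (25 uM final).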
# GLP1R ag: agonists of human GLP-1 receptor; P43220; HEK293 GLP-1R CRE-luciferase, luminescence, 4-6 h; cells express a hypersensitive GLP-1R form; 0.007% of 380,000 active; Potency, µM (series often up to 45.6 µM), without a hit: at the top dose activation, hits mostly activators; AID 624172; further: % of control where 0% means no effect
# Target sequence (P43220 whole entry, looked up): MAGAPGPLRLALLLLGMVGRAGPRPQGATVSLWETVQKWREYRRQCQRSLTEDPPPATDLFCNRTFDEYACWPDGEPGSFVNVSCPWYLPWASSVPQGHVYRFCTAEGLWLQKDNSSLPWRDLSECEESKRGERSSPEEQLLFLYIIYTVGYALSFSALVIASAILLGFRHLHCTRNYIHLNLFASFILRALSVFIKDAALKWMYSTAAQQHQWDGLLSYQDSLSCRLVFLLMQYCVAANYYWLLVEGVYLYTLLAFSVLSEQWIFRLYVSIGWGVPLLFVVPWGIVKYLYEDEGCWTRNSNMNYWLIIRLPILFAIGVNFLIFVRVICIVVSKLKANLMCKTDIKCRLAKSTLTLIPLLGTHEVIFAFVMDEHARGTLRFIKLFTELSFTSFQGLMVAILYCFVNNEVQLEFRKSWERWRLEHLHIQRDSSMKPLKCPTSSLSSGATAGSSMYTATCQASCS
# TGFb SMAD3 inh: blocks TGF-b signaling. Potency, µM (highest dose often 46.1 µM), for inactives: top-dose activity, negative = inhibition, most hits filed as inhibitors. 1.2% of 410,000 active. HepG2 CAGA-GFP TGF-b/SMAD3 reporter, GFP fluorescence, 18 h; TGF-beta stimulated, 500 pg/mL final; further: on the % scale 0 is the no-effect control and ±100 the full control effect; nearly all actives have a fitted effect of over 65% in size
#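 First, reporter cells (HEPG2 CAGA-GFP) rested 2 h at 37 degrees C. Next, compounds were pinned in and TGF-beta added to 500 pg/mL final. After 18 h, GFP was imaged per cell and summed per well.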
# GLP1R inv ag: inverse agonists of human GLP-1 receptor; P43220; HEK293 GLP-1R CRE-luciferase, luminescence, 24 h; GLP-1R form is constitutively active; Potency, µM (series often up to 38.3 µM), inactives show at the top dose activity change, negative = inhibition, hits mostly inhibitors; 1.6% of 410,000 active; AID 624417; further: on the % scale 0 is the no-effect control and ±100 the full control effect; nearly all actives have a fitted effect of over 55% in size
#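 Constitutively active GLP-1R drives a cAMP-responsive luciferase in stably transfected HEK293 cells; test compounds are added after overnight (12 h) attachment and left 24 hr, and signal loss in luminescence marks inhibition.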
# * = called active by the depositor; i = inactive; ? = inconclusive; nt = not tested or not shown. Rows were chosen to be rich in hits. Some 3.7% of all compounds tested hit in one or more screens of this group. The call rests on the fitted dose curve; in most records, active means well fitted curve in the direction sought with a large enough effect; inconclusive means small, poorly fitted or top-dose-only effect, or another doubt; inactive means no such curve, though single readings can be large; an effect the other way counts as inactive or inconclusive. Potency means the concentration at half of the fitted maximal effect.
SMILES,S2 tox,HepG2 tox,ATXN2 expr inh,GLP1R ag,TGFb SMAD3 inh,GLP1R inv ag
COc1ccc(CN2CCOc3ccc(CN4CCC(O)(c5cccnc5)CC4)cc3C2)cc1OC,i,nt,nt,nt,nt,nt
C[C@H](CO)N1C[C@H](C)[C@@H](CN(C)C(=O)Nc2ccccc2)Oc2c(NC(=O)Nc3ccc(C(F)(F)F)cc3)cccc2C1=O,nt,-97%,?,-9%,16µM*,?
CC(=O)Nc1ccc(/C=C/c2ccccn2)cc1,nt,-10%,nt,nt,-26%,nt
CC1(C)CC[C@]2(C(=O)n3ccnc3)CC[C@]3(C)[C@H](C(=O)C=C4[C@@]5(C)C=C(C#N)C(=O)C(C)(C)[C@@H]5CC[C@]43C)[C@@H]2C1,3.8µM*,-97%,3.4µM*,-2%,?,2.5µM*
CC(=NNC(=S)N1CCCCC1)c1cccc(C)n1,?,-53%,?,0%,0.35µM*,?
COc1ccc(C2(CNC(=O)C(=O)Nc3ccc(C)c(Cl)c3)CCCC2)cc1OC,i,-53%,11%,nt,12%,2%
O=C1[C@@H]2Cc3c([nH]c4ccccc34)C(c3ccccc3)N2C(=O)CN1CCO (stereo partly drawn),i,12%,8%,-4%,5%,?
COc1ccc(C(=O)NCCN2Cc3cc(C)ccc3OC(C)C2)c(OC)n1 (stereo not drawn),i,nt,nt,nt,nt,nt
CC(=O)N1CCCc2ccc(NC(=O)c3ccc(OC(C)C)cc3)cc21,nt,2%,nt,nt,5%,29%
C/C(=N\NC(N)=S)c1ccc(Cl)s1,i,-9%,-11%,11%,-25%,3.2µM*
Cc1c(C(=O)O/N=C(\N)c2ccccn2)cccc1[N+](=O)[O-],i,10%,-19%,0%,35%,?
CCn1c(C(O)c2ccccc2)nc2ccccc21 (stereo not drawn),i,1%,-2%,-6%,0%,0%
CC(=O)c1cc(-c2ccccc2)n(CC(=O)NCc2ccccc2C)c1C,i,-17%,-1%,nt,-12%,6%
CC(C(=O)c1ccccc1)[n+]1ccc(Cl)c2ccc(Cl)cc21 (stereo not drawn),nt,-8%,nt,nt,-6%,nt
CC(O)(c1ccccc1)[N+]1(CC(=O)c2ccccc2)C=CC=C1 (stereo not drawn),nt,-20%,nt,nt,-9%,nt
CC(=O)c1cccc(-c2ccnc3c2CC(C(=O)Nc2ccc(Cl)cc2)O3)c1 (stereo not drawn),?,-13%,?,13%,-23%,?
Cc1n[nH]c(C)c1S(=O)(=O)N(CC(=O)Nc1ccc(C(F)(F)F)cc1)c1ccc(C(C)C)cc1,nt,-88%,nt,nt,?,10µM*
Cc1cc2nc(C)n(CCCNC(=O)Nc3ccc(F)cc3)c2cc1C,i,-8%,-14%,1%,-10%,10µM*
CCOc1ccc(CCNC(=O)Nc2cccc(OC)c2)cc1OCC,i,6%,-2%,-3%,-1%,11µM*
CC(=O)N1CCCC1c1nc2ccccc2n1Cc1ccccc1C (stereo not drawn),nt,-10%,nt,nt,-1%,4%
CC(C)(C)c1ccc(OCC(O)CN2CCN(C(=O)c3ccccc3)CC2)cc1 (stereo not drawn),?,-37%,nt,6%,-19%,10µM*
Cc1ccc(NC(=O)C2(NC(=O)c3cccc(N4C(=O)CSC4c4ccccc4)c3)CCCCC2)cc1 (stereo not drawn),i,-11%,-7%,-10%,3%,6.3µM*
Cc1cccc(NS(=O)(=O)c2ccc(NC(=O)CN(c3cc([N+](=O)[O-])ccc3C)S(C)(=O)=O)cc2)c1,?,-2%,?,-29%,16µM*,?
CCCC[C@H](CC(=O)c1ccccc1)[C@@H](OC(C)=O)C(=O)Oc1c(C(C)C)cccc1C(C)C,i,-10%,-10%,-3%,?,3.5µM*
CC(=O)Nc1ccc(N=Cc2c(O)c3ccccc3oc2=O)cc1,i,1%,-6%,-1%,12%,3%
SMILES,S2 tox,HepG2 tox,ATXN2 expr inh,GLP1R ag,TGFb SMAD3 inh,GLP1R inv ag
Clc1cccc(N/N=C/c2ccc(N3CCOCC3)s2)c1,nt,7%,?,2%,1%,2.8µM*
Cc1cc2c(cc1C)CSC(c1ccccc1OC(=O)C(C)(C)C)SC2,i,-3%,26%,-4%,?,10µM*
O=[N+]([O-])c1ccc(/C=C2\C=C(C(O)c3ccc([N+](=O)[O-])cc3)c3ccccc32)cc1 (stereo not drawn),nt,-21%,nt,nt,7.1µM*,nt
COc1ccc(N2CCN(C3CCN(S(=O)(=O)c4ccc(F)cc4)CC3)CC2)cc1,i,5%,4%,-6%,8%,-11%
CCc1ccc([C@@H]2C[C@H]3CN(Cc4ccccc4OC)C(=O)[C@]34CCCN24)cc1,i,-13%,-21%,8%,-8%,13µM*
CCC=CC[C@H]1C(=O)CC[C@@H]1CC(=O)OC,nt,nt,-1%,nt,nt,nt
Cc1[nH]c2ccccc2c(=O)c1C(=O)/C=C/c1ccccc1,14µM*,-50%,11µM*,-5%,?,?
C[n+]1c(/C=C/c2ccc(N)cc2)sc2ccccc21,nt,-12%,nt,nt,-12%,nt
CCN1CCN(CCCNC(=O)Cn2nc(C)n3c(cc4c(OC)cccc43)c2=O)CC1,nt,-14%,nt,nt,0%,0%
Cc1noc(C)c1S(=O)(=O)N(CC(=O)Nc1ccc(C(F)(F)F)cc1)c1ccc(C(C)C)cc1,?,-55%,-22%,0%,?,-19%
O=C(NCCc1nnc2n1CCN(Cc1c(F)cccc1F)CC2)c1ccc(F)cc1,i,nt,nt,nt,nt,nt
Cc1ccc(C2c3c(-c4ccccc4O)n[nH]c3C(=O)N2CCCO)cc1 (stereo not drawn),?,3%,-30%,nt,38%,-16%
COc1cc(/C=N/Nc2nncn2/N=C/c2ccc(O)c(OC)c2)ccc1O,i,10µM*,-19%,-6%,4%,5%
